High-throughput results: PubChem, University of Kansas High Throughput Screening Laboratory
mHTT-CaM PPI inh: disrupts binding of mutant huntingtin to calmodulin; P42858; AlphaScreen His-mHTT/GST-CaM binding, luminescence; inhibition, % at 15 µM; actives 3.6% (n = 190,000); AID 1671202;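 further: 0% = both proteins with DMSO and 100% = one protein alone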
Pf apPOL block: Pf-apPOL DNA polymerase inhibition. inhibition, % at 10 µM. Recombinant Pf-apPOL, molecular beacon fluorescence, 1.5 h. AID 1794808. actives 0.25% (n = 210,000)
Numbers without * were called inactive; i = inactive; / = not tested or not shown. Rows were chosen to be rich in hits. Some 3.6% of all compounds tested hit in one or more screens of this group. No stated cut-off is given here; in the data, active means inhibition above about 50%; inactive means the rest.

SMILES	mHTT-CaM PPI inh	Pf apPOL block
C[C@@]12CCC=C[C@H]1[C@H](c1cccc(Br)c1)N(Cc1ccccc1)C2=O	21	0
O=C(Nc1ccc2nc(-c3ccco3)c(-c3ccco3)nc2c1)N1CCSCC1	84*	2
CSc1ccc(N2CC(c3nnc(NC(=O)COc4ccccc4C)o3)CC2=O)cc1 (stereo not drawn)	-4	-3
CCOc1c(Br)cc(/C=C2N=C(/C=C/c3ccccc3)OC\2=O)cc1OC	8	-1
CN(C)C=CC(=N)SCc1c(F)cccc1Cl	/	-10
COc1ccc(C2CC3(C)CC(=O)C2C(C#N)(C#N)C3(C#N)C#N)cc1 (stereo not drawn)	79*	-9
Cc1ccc(NC(=O)N2CC3CCCN3c3ccccc32)cc1 (stereo not drawn)	59*	-3
N#C/C(=C\c1ccc(-c2ccc(Cl)cc2)o1)c1nn(CCO)c(N)c1C#N	54*	-14
CCC1(C)CC(CCNCc2ccc(N(C)C)cc2)(c2ccc(OC)cc2)CCO1 (stereo not drawn)	86*	0
COc1cc(C)nc2ccc(NC(=O)Nc3ccc(Cl)cc3)cc12	25	3
COc1ccc(CCNC(=O)C2CCCN(c3ccc(-c4ccco4)nn3)C2)cc1OC (stereo not drawn)	2	-7
Cc1ccc(NC(=O)C2CCC(N3C(=O)c4ccccc4C3=O)CC2)cc1Cl (stereo not drawn)	0	-16
COc1ccc(/C=C/c2ccccc2)cc1[C@H]1[C@@H]2C=CCC[C@@]2(C)C(=O)N1Cc1ccccc1	35	-7
CC(C)CC(=O)NC(c1ccc2c(c1)OCO2)c1ccc2cccnc2c1O (stereo not drawn)	100*	-4
O=C(CSc1ccccn1)Nc1ccc(Br)cc1	-12	3
CCN1C=C(Cc2ccc(F)cc2)C2=C(C1)C(c1ccc(F)cc1)C(C#N)=C(N)O2 (stereo not drawn)	85*	-14
COc1cc(Cl)c(C)cc1NC(=O)c1cccnc1	-5	97*
CCn1c(N2CCC(C(=O)NCc3ccc(OC)cc3)CC2)cc(=O)n(C)c1=O	57*	-6
CNC(=O)C1CCc2sc(C(=O)N3CCCC3)cc2C1 (stereo not drawn)	-3	-5
COc1ccc(NC(=O)CC2(C)NN=C(c3ccccc3)S2)c(OC)c1 (stereo not drawn)	73*	-25
Cc1ccccc1-n1nc2c(c1NC(=O)C13CC4CC(CC(C4)C1)C3)CSC2	0	-7
Cc1cccc(NS(=O)(=O)c2ccc(Cl)cc2)n1	-2	0
CC1CCCCN1S(=O)(=O)c1ccc(C(=O)Nc2nc3c(s2)Cc2ccccc2-3)cc1 (stereo not drawn)	21	-5
CC(C)(C)N=C1Nc2ncccc2NC12CCCN(C(=O)Cc1cccnc1)C2 (stereo not drawn)	5	-3
CC1C(c2ccc3ccccc3n2)=CNc2ccccc21 (stereo not drawn)	91*	-1
SMILES	mHTT-CaM PPI inh	Pf apPOL block
O=C(c1n[nH]c2c1CCCC2)N1CCCC2(C1)Nc1ccccc1NC2=NC1CCCC1 (stereo not drawn)	92*	-2
CCn1ccc2sc(C)c(C(=O)N3CCC(N4CCCCC4)CC3)c2c1=O	22	-14
O=[N+]([O-])c1ccc(SCc2ccco2)c2cccnc12	100*	-6
CC(=O)C1=C(C)NC(SCC(=O)c2ccc(Cl)c(Cl)c2)=C(C#N)C1c1ccco1 (stereo not drawn)	54*	2
O=C1S/C(=C\c2ccccc2F)C(=O)N1c1ccccc1	-6	4
CN(C)c1cccc(OCc2noc(-c3cccc(Cl)c3)n2)c1	62*	-21
O=C(NC1CC(O)C(CO)C1)c1ccccc1Cl (stereo not drawn)	0	-7
O=C(NCc1cccc(Br)c1)C1CCCN(C(=O)c2ccccc2F)C1 (stereo not drawn)	23	3
CCCC1CCC2(CCCN2CCOC(=S)Nc2ccccc2Cl)CC1 (stereo not drawn)	-8	-9
N/C(=N\OS(=O)(=O)c1ccccc1)c1ccccn1	i	1
CC1CCCC(C)N1CC(O)COC1CCCC1 (stereo not drawn)	1	-3
Oc1ccc(-c2csc(Nc3ncccn3)n2)c(O)c1	9	-3
COc1ccccc1C(=O)Nc1cnc(N2CCCC2)nc1	-3	-2
COc1ccc(NC(=O)CCc2ccc3ccn(C)c3c2)cc1	28	-1
Cc1cc(N2CCN(C)CC2)nc2ccc(NC(=O)/C=C/c3ccc4c(c3)OCO4)cc12	51*	-3
Fc1ccc(-c2n[nH]c(C3CCN(Cc4ccccn4)CC3)n2)cc1	-6	4
O=C(NCCC1=CCCCC1)c1ncn[nH]1	94*	-10
CCCSc1nnc2c(n1)OC(c1ccco1)Nc1ccc(Br)cc1-2 (stereo not drawn)	53*	-7
O=C(NCc1cc(F)cc(F)c1)c1cn2c(n1)CCCC2	5	-35
Cc1ccc(S(=O)(=O)N2CCC(=O)N([C@H](COCc3cccc(C(F)(F)F)c3)C(C)C)CC2)cc1	22	-10
Oc1ccc(F)cc1C1=NNC(c2ccc3c(c2)OCCO3)C1 (stereo not drawn)	39	1
CCCCN1C(=O)CN(C2CCCCC2)C(=O)C1c1ccc(OC(C)C)c(OC)c1 (stereo not drawn)	45	-6
CCOc1nc(OCC)nc(N2CCN(c3ccc(OC)cc3)CC2)n1	24	-10
COc1ccc(-c2nnc(Nc3ccc(OC)c(C(N)=O)c3)c3ccccc23)cc1	60*	-5
CCNC(=O)c1csc(-c2cccc(OCC)c2)n1	-1	-6
SMILES	mHTT-CaM PPI inh	Pf apPOL block
Cc1ccc2c(c1)C1CC(C)(O2)N(c2cccc(C(=O)O)c2)C(=O)N1 (stereo not drawn)	-2	0
COc1ccc(CN2CCN(C(=O)c3ccncc3)CC2)cc1OC	3	-2
COc1ccc(SC[C@H](CC(C)C)N2CCN(CCc3ccccc3)CCC2=O)cc1	100*	-5
CC1C=C[C@@H]2[C@H](C1)C(=O)N(Cc1ccccc1)[C@H]2c1ccccc1Br (stereo partly drawn)	39	-4
CS(=O)(=O)N1CCN(c2ccc([N+](=O)[O-])c(Sc3nnnn3-c3ccccc3)c2)CC1	-4	-4
O=C(NCCNC(=O)c1ccccc1O)c1ccccc1O	5	6
COc1ccc(NC(=O)Cc2cn(C)c3ccccc23)cc1Cl	28	-2
Cc1c(NC(=O)c2ccc([N+](=O)[O-])o2)cccc1-c1nc2ccccc2s1	30	3
O=C1c2c(O)cc(O)cc2OC(c2ccc(O)c(O)c2)C1O (stereo not drawn)	/	0
Cc1ccc(S(=O)(=O)N2CCC(CCNC(=O)Nc3ccccc3)CC2)cc1	53*	-3
O=c1c2ccccc2c(-c2ccc(Cl)cc2)nn1-c1cc(N2CCNCC2)ccc1[N+](=O)[O-]	98*	2
Cc1cccc(-n2c(CN3CCN(C(=O)NC4CCCCC4)CC3)nc3cccnc32)c1	0	3
O=[N+]([O-])c1ccccc1C=Nc1ccc(Br)cc1	12	6
COc1cccc(CN2CCc3c(cc(C(=O)NC(C)C)n3C)C2)c1	34	2
COc1ccc(C(=O)Oc2cc(C)c3c(c2)OC(=Cc2ccncc2)C3=O)cc1	3	-4
CN1C(=O)c2ccccc2C(C(=O)NCc2ccccn2)C1c1cccs1 (stereo not drawn)	1	7
CC12CC(NC(=O)N1CCc1ccccc1)c1ccccc1O2 (stereo not drawn)	-2	2
CCN(CC)CCNC(=O)CN1C(=O)/C(=C/c2ccc(C(F)(F)F)cc2)Sc2ccccc21	100*	-4
Cc1c(Cl)cccc1Nc1nc(-c2ccccn2)cs1	100*	1
COc1cc(/C=C2\SC(=O)N(Cc3ccc(F)cc3)C2=O)c(Br)cc1O	75*	0
COCCn1c(C2CCN(C(=O)NC3CCCCC3)C2)nc2cccnc21 (stereo not drawn)	1	-6
